Measurements from PubChem BioAssay (EPA / NIEHS).
Records with an inconclusive call do not appear. Calls of active or inactive are those of the source. The calls were made as follows, unless noted: active = hit-call score of the fitted dose curve at least 0.9, where 1 is the maximum; inactive = score below 0.9.

Experiments:
[1] = target: Oxysterols receptor LXR-alpha (Homo sapiens) (UniProt Q13133); test: ATG_LXRa_TRANS: Attagene TRANS-FACTORIAL HepG2 Assay for human Liver X Receptor alpha (LXRa) (AID 2282980; active = hit-call score of the fitted dose curve at least 0.9, where 1 is the maximum); settings: HepG2 Attagene TRANS reporter, LXRa transactivation
Outline: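 Transient HepG2 transfectants, 24 h dosing, RT-PCR/CE mRNA reporter quantitation; gain-of-signal vs DMSO.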

[2] = target: Oxysterols receptor LXR-beta (Homo sapiens) (UniProt P55055); test: ATG_LXRb_TRANS: Attagene TRANS-FACTORIAL HepG2 Assay for human Liver X Receptor beta (LXRb) (AID 2282981; active = hit-call score of the fitted dose curve at least 0.9, where 1 is the maximum); settings: HepG2 Attagene TRANS GAL4-LXRb reporter, mRNA
Outline: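 Cells: HepG2, transiently transfected with GAL4-UAS reporter units plus LXRb-Gal4 fusion. Treatment: 24 h. Detection: reporter mRNA by RT-PCR, 6-FAM labelling, HpaI digestion, capillary electrophoresis.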

[3] = ATG_M_06_TRANS: Attagene TRANS-FACTORIAL HepG2 Assay for M06 Transcription Factor (Internal Marker) (AID 2282983; active = hit-call score of the fitted dose curve at least 0.9, where 1 is the maximum;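 also: reporter transcript level by RT-PCR then capillary electrophoresis fluorescence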); settings: HepG2 Attagene TRANS M06 internal marker reporter
Outline: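 Measured by capillary electrophoresis of fluorescently labelled RT-PCR products, this endpoint reflects reporter mRNA in HepG2 cells harbouring exogenous NR-GAL4 reporter constructs after 24 h exposure, with DMSO as baseline.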

[4] = target: Nuclear receptor subfamily 4 group A member 2 (Homo sapiens) (UniProt P43354); test: ATG_NURR1_TRANS: Attagene TRANS-FACTORIAL HepG2 Assay for human Nuclear Receptor Related Protein 1 (NURR1) (AID 2282985; active = hit-call score of the fitted dose curve at least 0.9, where 1 is the maximum); settings: HepG2 Attagene TRANS reporter, mRNA readout
Outline: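 Cells: HepG2, transiently transfected. Exposure: 24 h. Detection: fluorescence of labelled RT-PCR products separated by capillary electrophoresis; upward fit versus DMSO.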

[5] = target: Transcriptional activator Myb (Homo sapiens) (UniProt P10242); test: ATG_Myb_CIS: Attagene CIS-FACTORIAL HepG2 Assay for human Myeloblastosis (Myb) Proto-Oncogene Transcription Factor (AID 2282986); settings: HepG2 Attagene CIS-FACTORIAL Myb reporter transcription; actives raise or lower the signal
Outline: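 Transiently transfected HepG2 cells carrying a multiplexed cis-promoter reporter set report endogenous Myb activity after 24 h compound exposure. Reporter mRNA is read by RT-PCR with capillary electrophoresis of fluorescent products, fitted bidirectionally against DMSO.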

[6] = target: Nuclear respiratory factor 1 (Homo sapiens) (UniProt Q16656); test: ATG_NRF1_CIS: Attagene CIS-FACTORIAL HepG2 Assay for human Nuclear Respiratory Factor 1 (NRF1) Orphan Gene (AID 2282987); settings: HepG2 NRF1 cis-element reporter, Attagene multiplex; actives raise or lower the signal
Outline: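 HepG2 cells transiently transfected with multiple cis-regulated reporter units, exposed 24 h. Reporter mRNAs measured by RT-PCR, fluorescent labelling, HpaI digestion and capillary electrophoresis; bidirectional fitting against DMSO.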

[7] = ATG_NFI_CIS: Attagene CIS-FACTORIAL HepG2 Assay for human Nuclear Factor I (NFI) (AID 2282989); settings: HepG2 cis-regulatory reporter, NFI response element transcription; actives raise or lower the signal
Outline: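 Reporter transcription driven by endogenous transcription factors in HepG2 cells; 24 h treatment. Quantitation by labelled RT-PCR fragments on capillary electrophoresis, gain- or loss-of-signal relative to DMSO.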

[8] = target: Myc proto-oncogene protein (Homo sapiens) (UniProt P01106); test: ATG_Myc_CIS: Attagene CIS-FACTORIAL HepG2 Assay for human Myelocytomatosis (Myc) Proto-Oncogene Transcription Factor (AID 2282990); settings: HepG2, Attagene cis-reporter transcription factor activity; actives raise or lower the signal
Outline: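 Cells of the HepG2 human liver line bear multiple cis-driven reporter transcription units. Reporter mRNA after 24 h exposure is reverse-transcribed, amplified, labelled and resolved by capillary electrophoresis, with gain- or loss-of-signal fitting relative to DMSO.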

[9] = ATG_NF_kB_CIS: Attagene CIS-FACTORIAL HepG2 Assay for human Nuclear Factor Kappa B (NF-kB) (AID 2282991); settings: HepG2 Attagene cis-factorial NF-kB reporter mRNA; actives raise or lower the signal
Outline: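 HepG2 cells transfected with cis-promoter-driven reporter units, so endogenous transcription factor activity is measured. Reporter mRNA quantified 24 h after dosing by RT-PCR and capillary electrophoresis, with bidirectional fitting against DMSO.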

[10] = ATG_NRF2_ARE_CIS: Attagene CIS-FACTORIAL HepG2 Assay for human Nuclear Factor Erythroid 2 Related Factor 2 (NFR2) response to Antioxidant Response Elements (ARE) (AID 2282992); settings: HepG2 Attagene ARE/NRF2 reporter, transcription factor activity; actives raise or lower the signal;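 as to AC50: reporter mRNA level measured by RT-PCR and capillary electrophoresis fluorescence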
Outline: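 Multiplexed reporter mRNA profiling in HepG2 after a 24 h chemical exposure. Curves fitted in both directions relative to DMSO negative control.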

[11] = ATG_Oct_MLP_CIS: Attagene CIS-FACTORIAL HepG2 Assay for human Octamer-Binding Transcription Factor (Oct) (AID 2282993); settings: HepG2 Attagene cis-factorial Oct reporter, mRNA; actives raise or lower the signal
Outline: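 Transfected HepG2 cells, 24 h treatment. Reporter mRNA quantified by RT-PCR–capillary electrophoresis; bidirectional fitting against DMSO.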

[12] = target: Cellular tumor antigen p53 (Homo sapiens) (UniProt P04637); test: ATG_p53_CIS: Attagene CIS-FACTORIAL HepG2 Assay for human p53 Transcription Factor (AID 2282994); settings: HepG2 p53 cis-element reporter, Attagene mRNA; actives raise or lower the signal
Outline: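 Multiplexed reporter mRNA assay in human HepG2 liver cells; cis-regulated units report endogenous factor activity. Values come from bidirectional curve fitting against DMSO negative control after 24 h treatment.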

[13] = target: human Peroxisome Proliferator-activated Receptor alpha (PPARa), PPARA (gene 5465) (UniProt Q07869); test: ATG_PPARa_TRANS: Attagene TRANS-FACTORIAL HepG2 Assay for human Peroxisome Proliferator-activated Receptor alpha (PPARa) (AID 2283001; active = hit-call score of the fitted dose curve at least 0.9, where 1 is the maximum;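 as to AC50: potency for gain of reporter signal over DMSO so agonist or activator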)
Outline: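 Reporter transcripts from GAL4-UAS units in transfected HepG2 were quantified 24 h after dosing. Detection used reverse transcription, PCR, fluorescent primer extension and capillary electrophoresis, with DMSO as baseline.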

[14] = ATG_M_32_TRANS: Attagene TRANS-FACTORIAL HepG2 Assay for M32 Transcription Factor (Internal Marker) (AID 2282984; active = hit-call score of the fitted dose curve at least 0.9, where 1 is the maximum;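 also: transcript level of a background control reporter unit measured by RT-PCR and capillary electrophoresis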); settings: HepG2 Attagene TRANS M32 internal marker reporter
Outline: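 Using transiently transfected HepG2 cells exposed to test chemicals for 24 h, reporter transcripts are converted to labelled cDNA fragments and quantified by capillary electrophoresis. DMSO defines the activity baseline.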

[15] = target: Hepatocyte nuclear factor 4-alpha (Homo sapiens) (UniProt P41235); test: ATG_HNF4a_TRANS: Attagene TRANS-FACTORIAL HepG2 Assay for human Hepatocyte Nuclear Factor 4 alpha (HNF4a) (AID 2282982; active = hit-call score of the fitted dose curve at least 0.9, where 1 is the maximum); settings: HepG2 HNF4a transactivation reporter, mRNA readout
Outline: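 Transfected HepG2 reporter cells are dosed for 24 h; reporter RNA is reverse-transcribed, amplified, fluorescently labelled and HpaI-digested before CE sizing. Positive-direction fit against DMSO.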

[16] = BSK_3C_TissueFactor: BioMAP Diversity Plus: 3C Assay for Tissue Factor Biomarker Activity (AID 2282997); settings: BioMAP 3C HUVEC, tissue factor biomarker readout; actives raise or lower the signal
Outline: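 Values derive from bidirectional curve fitting against DMSO of Tissue Factor ELISA signals, taken 24 h after dosing primary human umbilical vein endothelial cells.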

[17] = BSK_3C_uPAR: BioMAP Diversity Plus: 3C Assay for Urokinase-type plasminogen activator receptor (uPAR) Biomarker Activity (AID 2282998); settings: BioMAP 3C HUVEC, uPAR biomarker ELISA; actives raise or lower the signal
Outline: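 Readout: ELISA for surface uPAR. System: human umbilical vein endothelial primary cells, 24 h after chemical exposure. Analysis: bidirectional fit, DMSO baseline.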

[18] = BSK_3C_VCAM1: BioMAP Diversity Plus: 3C Assay for Vascular cell adhesion molecule 1 (VCAM1) Biomarker Activity (AID 2282999); settings: BioMAP 3C HUVEC, VCAM1 ELISA, cytokine-stimulated; actives raise or lower the signal
Outline: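 Endothelial cells from human umbilical vein are treated with test chemical. At 24 h, VCAM-1 is measured by ELISA, and responses in either direction are fitted relative to DMSO.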

Sequence of Cellular tumor antigen p53 (Homo sapiens) (P04637 whole entry, looked up): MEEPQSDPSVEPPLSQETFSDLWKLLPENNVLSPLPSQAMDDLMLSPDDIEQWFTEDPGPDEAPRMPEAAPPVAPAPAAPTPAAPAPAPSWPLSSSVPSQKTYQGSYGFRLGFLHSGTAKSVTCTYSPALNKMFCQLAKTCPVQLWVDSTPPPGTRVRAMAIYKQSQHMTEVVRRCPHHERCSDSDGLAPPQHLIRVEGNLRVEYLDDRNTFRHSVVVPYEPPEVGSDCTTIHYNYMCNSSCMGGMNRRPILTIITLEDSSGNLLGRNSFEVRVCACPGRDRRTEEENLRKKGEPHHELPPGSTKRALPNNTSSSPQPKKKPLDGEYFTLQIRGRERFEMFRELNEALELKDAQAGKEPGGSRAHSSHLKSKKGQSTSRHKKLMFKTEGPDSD
Sequence of Oxysterols receptor LXR-alpha (Homo sapiens) (Q13133 whole entry, looked up): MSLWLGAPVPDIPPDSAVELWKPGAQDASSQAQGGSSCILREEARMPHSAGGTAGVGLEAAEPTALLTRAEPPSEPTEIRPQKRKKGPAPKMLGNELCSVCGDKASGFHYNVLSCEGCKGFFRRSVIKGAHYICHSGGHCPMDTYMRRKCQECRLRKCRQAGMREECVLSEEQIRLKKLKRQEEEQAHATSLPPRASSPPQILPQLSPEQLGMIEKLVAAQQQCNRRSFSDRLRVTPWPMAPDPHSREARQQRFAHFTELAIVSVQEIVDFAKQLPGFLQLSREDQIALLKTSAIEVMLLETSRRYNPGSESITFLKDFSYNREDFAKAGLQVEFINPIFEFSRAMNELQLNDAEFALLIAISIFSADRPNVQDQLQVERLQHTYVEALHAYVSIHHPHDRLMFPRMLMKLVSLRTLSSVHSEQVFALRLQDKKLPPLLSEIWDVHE
Sequence of Nuclear receptor subfamily 4 group A member 2 (Homo sapiens) (P43354 whole entry, looked up): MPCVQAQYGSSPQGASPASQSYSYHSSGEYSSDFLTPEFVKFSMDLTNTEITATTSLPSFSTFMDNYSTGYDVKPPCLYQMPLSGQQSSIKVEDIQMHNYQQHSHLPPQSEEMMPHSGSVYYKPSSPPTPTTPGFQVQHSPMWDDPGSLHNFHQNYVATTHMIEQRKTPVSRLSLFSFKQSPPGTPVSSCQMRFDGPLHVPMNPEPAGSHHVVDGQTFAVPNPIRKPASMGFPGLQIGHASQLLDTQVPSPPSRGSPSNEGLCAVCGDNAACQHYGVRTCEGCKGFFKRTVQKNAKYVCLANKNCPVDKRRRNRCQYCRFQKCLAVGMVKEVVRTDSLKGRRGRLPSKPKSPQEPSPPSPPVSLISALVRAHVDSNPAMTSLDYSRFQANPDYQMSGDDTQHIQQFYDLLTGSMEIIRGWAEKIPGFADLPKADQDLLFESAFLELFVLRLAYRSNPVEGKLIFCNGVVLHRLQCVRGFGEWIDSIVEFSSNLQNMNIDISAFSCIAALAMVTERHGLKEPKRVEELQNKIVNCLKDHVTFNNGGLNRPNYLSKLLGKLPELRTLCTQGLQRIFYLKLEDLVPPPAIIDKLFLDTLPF
Sequence of Transcriptional activator Myb (Homo sapiens) (P10242 whole entry, looked up): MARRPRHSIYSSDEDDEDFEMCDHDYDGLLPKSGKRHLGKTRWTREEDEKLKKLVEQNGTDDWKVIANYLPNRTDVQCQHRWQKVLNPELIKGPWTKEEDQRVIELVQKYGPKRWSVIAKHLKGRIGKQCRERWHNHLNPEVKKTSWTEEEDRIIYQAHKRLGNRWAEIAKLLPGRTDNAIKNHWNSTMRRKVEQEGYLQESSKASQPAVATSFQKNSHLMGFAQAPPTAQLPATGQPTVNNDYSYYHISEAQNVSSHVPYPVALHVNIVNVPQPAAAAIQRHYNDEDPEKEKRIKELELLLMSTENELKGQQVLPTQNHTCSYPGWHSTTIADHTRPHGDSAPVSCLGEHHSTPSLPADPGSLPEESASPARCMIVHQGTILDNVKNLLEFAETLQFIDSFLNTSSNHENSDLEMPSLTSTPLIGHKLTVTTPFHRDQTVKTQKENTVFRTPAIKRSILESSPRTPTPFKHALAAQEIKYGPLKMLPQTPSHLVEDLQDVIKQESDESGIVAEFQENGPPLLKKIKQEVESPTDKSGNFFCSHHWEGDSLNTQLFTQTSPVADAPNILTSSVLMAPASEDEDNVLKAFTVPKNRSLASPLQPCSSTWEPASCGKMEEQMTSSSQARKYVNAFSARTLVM
Sequence of Nuclear respiratory factor 1 (Homo sapiens) (Q16656 whole entry, looked up): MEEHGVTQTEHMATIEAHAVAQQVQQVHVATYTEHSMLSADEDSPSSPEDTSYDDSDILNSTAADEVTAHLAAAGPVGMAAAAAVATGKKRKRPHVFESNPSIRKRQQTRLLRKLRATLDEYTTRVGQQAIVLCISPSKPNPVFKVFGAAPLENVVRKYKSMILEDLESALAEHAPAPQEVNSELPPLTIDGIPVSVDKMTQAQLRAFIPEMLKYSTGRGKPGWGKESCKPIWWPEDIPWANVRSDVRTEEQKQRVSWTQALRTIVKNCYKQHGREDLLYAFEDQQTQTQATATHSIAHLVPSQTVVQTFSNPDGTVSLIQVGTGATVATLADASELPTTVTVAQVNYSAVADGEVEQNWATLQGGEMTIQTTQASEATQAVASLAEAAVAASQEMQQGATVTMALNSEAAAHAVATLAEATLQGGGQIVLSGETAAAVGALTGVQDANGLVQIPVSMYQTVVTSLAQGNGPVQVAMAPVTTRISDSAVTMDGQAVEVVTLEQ
Sequence of human Peroxisome Proliferator-activated Receptor alpha (PPARa), PPARA (gene 5465) (Q07869 whole entry, looked up, the tested form may be a part): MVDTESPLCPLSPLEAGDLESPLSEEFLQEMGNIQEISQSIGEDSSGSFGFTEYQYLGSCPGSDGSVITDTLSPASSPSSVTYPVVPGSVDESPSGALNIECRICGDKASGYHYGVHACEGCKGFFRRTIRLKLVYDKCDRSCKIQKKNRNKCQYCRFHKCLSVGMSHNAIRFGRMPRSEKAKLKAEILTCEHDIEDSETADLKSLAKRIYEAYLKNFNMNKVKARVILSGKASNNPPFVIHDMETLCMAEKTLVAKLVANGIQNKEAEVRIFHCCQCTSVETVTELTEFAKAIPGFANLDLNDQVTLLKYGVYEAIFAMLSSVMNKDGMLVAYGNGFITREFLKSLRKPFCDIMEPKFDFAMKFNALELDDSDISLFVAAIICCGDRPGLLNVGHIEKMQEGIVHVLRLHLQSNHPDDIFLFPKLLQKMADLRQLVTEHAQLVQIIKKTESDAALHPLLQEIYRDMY
Sequence of Myc proto-oncogene protein (Homo sapiens) (P01106 whole entry, looked up): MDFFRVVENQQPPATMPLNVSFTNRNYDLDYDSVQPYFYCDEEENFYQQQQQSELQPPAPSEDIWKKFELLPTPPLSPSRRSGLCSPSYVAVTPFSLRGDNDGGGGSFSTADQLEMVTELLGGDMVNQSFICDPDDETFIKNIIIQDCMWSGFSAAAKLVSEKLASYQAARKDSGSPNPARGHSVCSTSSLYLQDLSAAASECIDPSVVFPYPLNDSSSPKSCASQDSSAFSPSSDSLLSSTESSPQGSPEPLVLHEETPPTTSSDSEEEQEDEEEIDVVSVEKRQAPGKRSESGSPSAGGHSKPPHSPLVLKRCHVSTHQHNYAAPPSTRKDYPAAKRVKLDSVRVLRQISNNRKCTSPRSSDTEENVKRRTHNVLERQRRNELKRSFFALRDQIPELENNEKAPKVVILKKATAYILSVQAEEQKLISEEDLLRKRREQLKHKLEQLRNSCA
Sequence of Hepatocyte nuclear factor 4-alpha (Homo sapiens) (P41235 whole entry, looked up): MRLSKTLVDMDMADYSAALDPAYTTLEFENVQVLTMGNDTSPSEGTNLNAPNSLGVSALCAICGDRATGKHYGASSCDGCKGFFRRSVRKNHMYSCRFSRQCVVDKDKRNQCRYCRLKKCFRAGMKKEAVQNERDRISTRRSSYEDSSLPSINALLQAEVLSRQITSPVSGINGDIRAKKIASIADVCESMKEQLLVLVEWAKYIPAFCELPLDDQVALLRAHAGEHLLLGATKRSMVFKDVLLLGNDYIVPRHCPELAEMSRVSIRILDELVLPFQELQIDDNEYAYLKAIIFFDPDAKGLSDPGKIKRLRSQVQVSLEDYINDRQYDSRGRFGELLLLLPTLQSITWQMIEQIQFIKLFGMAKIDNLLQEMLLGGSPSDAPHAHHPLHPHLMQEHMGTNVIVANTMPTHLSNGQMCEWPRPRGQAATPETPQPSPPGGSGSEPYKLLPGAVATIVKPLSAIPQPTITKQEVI
Sequence of Oxysterols receptor LXR-beta (Homo sapiens) (P55055 whole entry, looked up, the tested form may be a part): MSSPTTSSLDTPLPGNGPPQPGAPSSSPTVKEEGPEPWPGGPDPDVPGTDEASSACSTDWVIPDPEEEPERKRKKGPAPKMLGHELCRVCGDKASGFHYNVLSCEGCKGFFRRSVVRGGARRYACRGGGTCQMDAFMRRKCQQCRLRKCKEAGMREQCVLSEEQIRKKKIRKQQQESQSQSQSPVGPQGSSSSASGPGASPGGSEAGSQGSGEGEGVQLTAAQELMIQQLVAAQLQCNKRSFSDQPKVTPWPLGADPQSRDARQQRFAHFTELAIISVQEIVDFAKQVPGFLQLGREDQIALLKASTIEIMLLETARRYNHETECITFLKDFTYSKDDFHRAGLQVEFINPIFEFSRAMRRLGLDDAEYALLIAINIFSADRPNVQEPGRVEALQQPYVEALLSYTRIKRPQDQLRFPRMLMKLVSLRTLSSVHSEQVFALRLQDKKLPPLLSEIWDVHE

Which outcome [1] does the source give for `CC1COCc2cc3c(cc21)C(C)(C)C(C)C3(C)C` (stereo unspecified) here?
Its outcome is “inactive”.

What about the outcome [2] of the same compound?
The outcome was “inactive”.

What about the outcome [3] of the same compound?
The outcome was “inactive”.

What about the outcome [4] of the same compound?
The outcome was “inactive”.

What about the AC50 [5] of the same compound?
The AC50 was 162 µM (active).

What about the outcome [6] of the same compound?
The outcome was “inactive”.

And the AC50 [7]?
The AC50 was 170 µM (active).

And the AC50 [8]?
Its AC50 is 120 µM (active).

And the AC50 [9]?
The AC50 was 166 µM (active).

What about the AC50 [10] of the same compound?
Its AC50 is 41.2 µM (active).

What about the outcome [11] of the same compound?
The outcome was “inactive”.

And the outcome [12]?
Its outcome is “inactive”.

What about the outcome [13] of the same compound?
The outcome was “inactive”.

What does the source list for `O=C1C=CC(=O)N1c1cccc(N2C(=O)C=CC2=O)c1`?
outcome [1]: inactive; outcome [2]: inactive; outcome [3]: inactive; outcome [14]: inactive; outcome [5]: inactive; outcome [6]: inactive; outcome [7]: inactive; outcome [9]: inactive; outcome [10]: inactive; outcome [11]: inactive; outcome [12]: inactive; outcome [13]: inactive

With `CCCCCCOC(=O)c1ccc(O)cc1` as the compound, how does the outcome [1] read?
Its outcome is “inactive”.

What about the outcome [2] of the same compound?
The outcome was “inactive”.

What about the outcome [15] of the same compound?
Its outcome is “inactive”.

What about the outcome [3] of the same compound?
Its outcome is “inactive”.

What about the outcome [14] of the same compound?
The outcome was “inactive”.

And the AC50 [4]?
The AC50 was 51.4 µM (active).

And the outcome [5]?
Its outcome is “inactive”.

And the AC50 [6]?
Its AC50 is 58.5 µM (active).

And the AC50 [7]?
The AC50 was 55 µM (active).

And the AC50 [8]?
Its AC50 is 60.9 µM (active).

And the AC50 [9]?
The AC50 was 62.5 µM (active).

What about the AC50 [11] of the same compound?
The AC50 was 57 µM (active).

What about the AC50 [12] of the same compound?
Its AC50 is 52.2 µM (active).

What about the AC50 [13] of the same compound?
Its AC50 is 63.7 µM (active).

Which results are given for `CCCCCCCCCCCCCCCCCC[N+](C)(C)Cc1ccccc1`?
outcome [1]: inactive; outcome [2]: inactive; AC50 [15]: 50 µM (active); outcome [3]: inactive; outcome [14]: inactive; outcome [4]: inactive; outcome [5]: inactive; outcome [6]: inactive; outcome [7]: inactive; outcome [8]: inactive; outcome [9]: inactive; AC50 [10]: 12.6 µM (active); AC50 [11]: 3.19 µM (active); outcome [12]: inactive; AC50 [16]: 1.17 µM (active); AC50 [17]: 0.35 µM (active); AC50 [18]: 1.91 µM (active); outcome [13]: inactive

Which results are given for `c1ccc(CNc2ncnc3c2ncn3C2CCCCO2)cc1` (stereo unspecified)?
outcome [1]: inactive; outcome [2]: inactive; outcome [15]: inactive; outcome [3]: inactive; outcome [14]: inactive; outcome [4]: inactive; outcome [5]: inactive; outcome [6]: inactive; outcome [7]: inactive; outcome [8]: inactive; outcome [9]: inactive; AC50 [10]: 19.8 µM (active); outcome [11]: inactive; outcome [12]: inactive

For `COc1ccccc1NC(=O)c1cc2ccccc2cc1O`, which outcome [1] is on record?
The outcome was “inactive”.

What about the outcome [2] of the same compound?
Its outcome is “inactive”.

And the outcome [14]?
The outcome was “inactive”.

What about the outcome [4] of the same compound?
The outcome was “inactive”.

And the AC50 [5]?
Its AC50 is 121 µM (active).

What about the outcome [6] of the same compound?
The outcome was “inactive”.

What about the AC50 [7] of the same compound?
Its AC50 is 30.4 µM (active).

What about the AC50 [8] of the same compound?
Its AC50 is 100 µM (active).

What about the outcome [9] of the same compound?
Its outcome is “inactive”.

And the outcome [10]?
Its outcome is “inactive”.

And the AC50 [11]?
Its AC50 is 26.7 µM (active).

And the AC50 [12]?
Its AC50 is 17.4 µM (active).

And the outcome [13]?
Its outcome is “inactive”.

Which outcome [1] does the source give for `Cc1ccc(C)c(S(=O)(=O)O)c1` here?
Its outcome is “inactive”.

And the outcome [3]?
Its outcome is “inactive”.

And the outcome [14]?
Its outcome is “inactive”.

What about the outcome [4] of the same compound?
Its outcome is “inactive”.

And the outcome [5]?
Its outcome is “inactive”.

What about the outcome [6] of the same compound?
The outcome was “inactive”.

What about the outcome [7] of the same compound?
The outcome was “inactive”.

What about the outcome [8] of the same compound?
Its outcome is “inactive”.

What about the outcome [11] of the same compound?
The outcome was “inactive”.

What about the outcome [12] of the same compound?
The outcome was “inactive”.

And the outcome [13]?
Its outcome is “inactive”.

For `CCCC=O`, which outcome [1] is on record?
The outcome was “inactive”.

What about the outcome [15] of the same compound?
Its outcome is “inactive”.

And the outcome [3]?
Its outcome is “inactive”.

And the outcome [4]?
Its outcome is “inactive”.

What about the outcome [5] of the same compound?
Its outcome is “inactive”.

What about the outcome [6] of the same compound?
The outcome was “inactive”.

What about the outcome [7] of the same compound?
Its outcome is “inactive”.

And the outcome [9]?
The outcome was “inactive”.

What about the outcome [10] of the same compound?
The outcome was “inactive”.

And the outcome [11]?
The outcome was “inactive”.

What about the outcome [12] of the same compound?
The outcome was “inactive”.
